Hits are enriched below; roughly 2.8% of the tested compounds scored in any of these assays.
FEN1 inhibitor = blocks human flap endonuclease 1 | P39748 | Recombinant FEN1 flap cleavage, fluorescence, 15 min | Potency, µM (highest dose often 114 µM), inactives show at the top dose activity change, negative = inhibition, hits mostly inhibitors | 390,000 tested, 0.35% active | AID 588795; further: potency means the concentration at half of the fitted maximal effect; on the % scale 0 is the no-effect control and ±100 the full control effect; nearly all actives have a fitted effect of over 65% in size
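Nuclease activity of 10 nM FEN1 was measured after 15 min of room-temperature exposure to titrated compounds, by adding 50 nM flap substrate and reading plates at 0 and 15 min.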
PI5P4Ka inh = PI5P4K alpha (human) kinase inhibition; PI5P4Kalpha enzyme, ADP-Glo luminescence, 60 min; active compounds read low; max response, %; 330,000 tested, 1.2% active; active means max response of -50% or lower; inconclusive means between -30% and -50%; inactive means -30% or higher; further: value at the top dose of about 77 µM; on the % scale 0 is the no-effect control and ±100 the full control effect
Target sequence (P48426 whole entry, looked up): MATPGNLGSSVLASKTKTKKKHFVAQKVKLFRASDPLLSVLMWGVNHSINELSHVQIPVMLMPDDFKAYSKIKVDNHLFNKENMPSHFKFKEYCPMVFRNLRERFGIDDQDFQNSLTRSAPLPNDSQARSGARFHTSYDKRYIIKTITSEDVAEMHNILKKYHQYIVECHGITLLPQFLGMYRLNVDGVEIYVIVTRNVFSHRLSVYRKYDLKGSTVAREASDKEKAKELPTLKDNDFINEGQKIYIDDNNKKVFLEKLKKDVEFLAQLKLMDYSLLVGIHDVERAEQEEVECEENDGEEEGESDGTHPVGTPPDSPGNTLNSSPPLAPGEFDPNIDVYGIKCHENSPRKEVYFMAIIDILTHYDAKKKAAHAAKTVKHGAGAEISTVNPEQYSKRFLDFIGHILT
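Compounds were pin-transferred onto PI5P4Kalpha and substrate in HEPES pH 7.4 buffer with EGTA, CHAPS and 5% DMSO. ATP (5 microM final) started the reaction, which ran 60 minutes at room temperature before ADP-Glo detection.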
Pol eta inh-1 = blocks human DNA polymerase eta activity; Q9Y253; recombinant Pol eta, fluorescent DNA replication assay; Potency, µM (top dose mostly 114 µM), inactives show at the highest dose activity change, negative = inhibition, actives largely listed as inhibitors; 390,000 tested, 1.2% active; AID 588591; further: potency means the concentration at half of the fitted maximal effect; on the % scale 0 is the no-effect control and ±100 the full control effect
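Fluorescent replication assay: 50 nM final substrate added after a 15 min room-temperature compound preincubation with 10 nM enzyme. Signal taken at 0 min and again at 10 min.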
Pol kappa inh-1 = DNA polymerase kappa (human) inhibition; Q9UBT6; 400,000 tested, 0.53% active; purified Pol kappa, fluorescent DNA synthesis assay, 10 min; Potency, µM (series often up to 107 µM), for inactives: top-dose activity, negative = inhibition, hits mostly inhibitors; AID 588579; further: potency means the concentration at half of the fitted maximal effect; on the % scale 0 is the no-effect control and ±100 the full control effect
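Kinetic fluorescence screen: compound preincubated 15 min RT with 10 nM enzyme; 50 nM substrate (final) initiates; reads at 0/10 min.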
POLB inh = blocks human DNA polymerase beta activity. P06746. Pol beta primer extension/strand displacement, fluorescence kinetic. Potency, µM (series often up to 114 µM), for the others: at the top dose activity change, negative = inhibition, hits mostly inhibitors. 340,000 tested, 1.3% active; further: potency means the concentration at half of the fitted maximal effect; on the % scale 0 is the no-effect control and ±100 the full control effect
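Curves were derived by four-parameter Hill fits of normalized qHTS data. The kinetic fluorescent primer-extension read was taken at 0 and 10 min after 50 nM substrate, following a 15 min room-temperature preincubation of 10 nM enzyme with compounds.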
Pol iota inh = blocks human DNA polymerase iota activity; Q9UNA4; Pol iota fluorescent replication assay, 10 min; Potency, µM (series often up to 115 µM), without a hit: at the highest dose activity, negative = inhibition, actives largely listed as inhibitors; 390,000 tested, 1% active; AID 588590; further: potency means the concentration at half of the fitted maximal effect
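Fluorescent replication assay read twice, at 0 min and 10 min after adding 50 nM (final) substrate. Enzyme (10 nM) and compounds were first incubated 15 min at room temperature; enzyme-free buffer wells were negative controls.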
GALK inh confirm = galactokinase (human) inhibition, confirmation; shares compounds with Pol eta inh-1; 150 tested, 70% active; Potency, µM (titrated, usually from 115 µM), for the others: at the highest dose activity, negative = inhibition, usual class: inhibitors; purified GALK, Kinase-Glo ATP depletion luminescence
GALK redox cs = generates H2O2 by redox cycling, flagging GALK artifacts; Phenol red-HRP H2O2 redox cycling, absorbance 600 nm; Potency, µM (top dose mostly 115 µM), for inactives: at the highest dose activity change, negative = H2O2 signal, most hits filed as inhibitors; shares compounds with Pol eta inh-1; AID 2035; 150 tested, 40% active
HEK293 viability = HEK-293 cytotoxicity, GALK inhibitor secondary; shares compounds with Pol eta inh-1; HEK-293 viability, ATP luminescence (CellTiter-Glo), 24/48 h; Potency, µM (titrated, usually from 46.1 µM), for inactives: at the top dose activity change, negative = cytotoxicity, most hits filed as inhibitors; 170 tested, 10% active; AID 2547; further: potency means the concentration at half of the fitted maximal effect; on the % scale 0 is the no-effect control and ±100 the full control effect
Pol kappa inh-2 = confirmation of human DNA polymerase kappa inhibitors. 920 tested, 76% active. shares compounds with Pol eta inh-1. AID 720501. Potency, µM, actives largely listed as inhibitors. purified Pol-kappa, fluorescent strand-displacement substrate; further: potency means the concentration at half of the fitted maximal effect
Pol eta inh-2 = confirmation of human DNA polymerase eta inhibitors; shares compounds with Pol eta inh-1; Pol eta primer extension, TAMRA/BHQ fluorescence, 10 min; Potency, µM, actives largely listed as inhibitors; 2,600 tested, 64% active; further: potency means the concentration at half of the fitted maximal effect
* marks the source's active call; other numbers are inactive results; [ ] = dose if it differs, or a comment. Unless noted, the call rests on the fitted dose curve; in most records, active means well fitted curve in the direction sought with a large enough effect; inconclusive means small, poorly fitted or top-dose-only effect, or another doubt; inactive means no such curve, though single readings can be large; an effect the other way counts as inactive or inconclusive.

Screening O=C1SC(SCc2ccccc2Cl)=N/C1=C\c1ccc(C(=O)O)cc1 returned FEN1 inhibitor inconclusive, PI5P4Ka inh -27, Pol eta inh-1 50µM*, Pol kappa inh-1 -40%, POLB inh inconclusive, Pol iota inh inconclusive and Pol eta inh-2 inconclusive.
`COc1ccccc1C(=O)Nc1nc2nc(C)c(Cc3ccccc3)c(=O)n2[nH]1` gave FEN1 inhibitor 9%, Pol eta inh-1 inconclusive, Pol kappa inh-1 -23%, POLB inh -11%, Pol iota inh 18% and Pol eta inh-2 76*.
For COc1cc(COCC(O)CN2CCN(CCN3C(=O)c4cccc5cccc(c45)C3=O)CC2)cc(OC)c1OC (stereo unspecified) the results were FEN1 inhibitor inconclusive, PI5P4Ka inh 2, Pol eta inh-1 -17%, Pol kappa inh-1 1%, POLB inh -5% and Pol iota inh -20%.
For O=C(c1cc(N2C(=O)C3C4CCC(C4)C3C2=O)ccc1Cl)N1CCN(c2ccccc2F)CC1 (stereo unspecified) the results were FEN1 inhibitor 3%, PI5P4Ka inh -6, Pol eta inh-1 -4%, Pol kappa inh-1 1%, POLB inh 24% and Pol iota inh 14%.
For Cc1ccc2cc(/C=N/NC(=O)c3ccccc3O)c(Cl)nc2c1 the results were FEN1 inhibitor -16%, PI5P4Ka inh -19, Pol eta inh-1 16µM*, Pol kappa inh-1 -9%, POLB inh 3%[57.1 µM], Pol iota inh 7% and Pol eta inh-2 inconclusive.
Screening O=c1c(C=Nc2cccc(C(F)(F)F)c2)c[nH]n1-c1cccc(Cl)n1 returned FEN1 inhibitor -19%, Pol eta inh-1 89µM*, Pol kappa inh-1 -2%, POLB inh inconclusive, Pol iota inh -8% and Pol eta inh-2 inconclusive.
For COc1ccc(NC(=O)COC(=O)CNS(=O)(=O)/C=C/c2ccccc2)cc1OC the results were FEN1 inhibitor -7%, PI5P4Ka inh -3, Pol eta inh-1 6%, Pol kappa inh-1 -3% and Pol iota inh 4%.
`COc1ccc(OC)c(NC(=O)C(C)n2c(=O)c(-c3ccccc3NC(C)=O)nc3ccccc32)c1` (stereo unspecified) gave FEN1 inhibitor -7%, Pol eta inh-1 -7%, Pol kappa inh-1 -4%, POLB inh 36% and Pol iota inh -3%.
`C#Cc1ccc([C@H]2C=C(C(=O)O)O[C@@H](OCc3ccc(CO)cc3)C2)cc1` gave FEN1 inhibitor -7%, PI5P4Ka inh -21, Pol eta inh-1 35µM*, Pol kappa inh-1 inconclusive, POLB inh 28µM*, Pol iota inh inconclusive and Pol kappa inh-2 42*.
For CCCSc1cc(NCCOC(=O)CCC)c([N+](=O)[O-])c2nonc12 the results were FEN1 inhibitor -12%, PI5P4Ka inh 3, Pol eta inh-1 -15%, Pol kappa inh-1 -12%, POLB inh -12% and Pol iota inh -2%.
Screening CC(=O)c1ccc(N2CCN(S(=O)(=O)c3ccc(-c4coc(C)n4)cc3)CC2)cc1 returned FEN1 inhibitor -6%, Pol eta inh-1 79µM*, Pol kappa inh-1 -4%[60.1 µM], POLB inh 45µM*, Pol iota inh inconclusive and Pol eta inh-2 inconclusive.
For CCOc1ccc(S(=O)(=O)N2CCCC(C(=O)N3CCOCC3)C2)cc1C (stereo unspecified) the results were FEN1 inhibitor 20%, PI5P4Ka inh 7, Pol eta inh-1 4%, Pol kappa inh-1 -3%, POLB inh 2% and Pol iota inh -4%.
For COC(=O)C1=C(O)/C(=C\c2ccc(CNS(=O)(=O)c3ccc(Cl)cc3)o2)N=C1C the results were FEN1 inhibitor -10%, PI5P4Ka inh -21, Pol eta inh-1 inconclusive, Pol kappa inh-1 79µM*, POLB inh 25µM*, Pol iota inh inconclusive and Pol eta inh-2 inconclusive.
Screening COc1cc2c(cc1NC(=O)CSc1ccccc1)oc1ccccc12 returned FEN1 inhibitor inconclusive, PI5P4Ka inh 1, Pol eta inh-1 -26%, Pol kappa inh-1 -2%, POLB inh -28% and Pol iota inh 13%.
Cc1cc(C=C2C(=O)c3ccccc3C2=O)c(C)n1-c1ccc(C(=O)O)cc1 was read as FEN1 inhibitor inconclusive, PI5P4Ka inh -7, Pol eta inh-1 25µM*, Pol kappa inh-1 inconclusive, POLB inh inconclusive, Pol iota inh 35µM* and Pol eta inh-2 inconclusive.
`O=C(NC1CCCCC1)c1sc(=S)n2c1[nH]c(=O)c1ccccc12` gave FEN1 inhibitor inconclusive, PI5P4Ka inh 36, Pol eta inh-1 25µM*, Pol kappa inh-1 -23%, POLB inh 18µM*, Pol iota inh -25% and Pol kappa inh-2 inconclusive.
`CCS(=O)(=O)C1=NN2C(=N)/C(=C\c3ccc(OC(=O)c4ccco4)c(Br)c3)C(=O)N=C2S1` gave POLB inh 89µM*, GALK inh confirm 30µM*, GALK redox cs 0% and HEK293 viability -10%.

Screens deposited in PubChem BioAssay by National Center for Advancing Translational Sciences (NCATS).
